Compound activity deposited in PubChem BioAssay by several laboratories.
PostGolgi ctrl: growth inhibition of yeast control strain, primary screen, counter-screen for post-Golgi transport modulator project; efflux-deficient yeast background strain, growth absorbance A615, 16 h; inhibition, % at 10 µM; 98,000 compounds, 5% hits
CYP2C9 inhib: blockers of cytochrome P450 2C9 activity – biochemical, luminescence, ADME assay, primary screen; inhibition, % at 5 µM; AID 777, 2007; CYP2C9 Supersomes, luciferin-H conversion; P11712; 96,000 compounds, 20% hits;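 active = blocking of liver enzyme CYP2C9 beyond about 50% at 5 µM, limit read from the data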
Target sequence (P11712 whole entry, looked up): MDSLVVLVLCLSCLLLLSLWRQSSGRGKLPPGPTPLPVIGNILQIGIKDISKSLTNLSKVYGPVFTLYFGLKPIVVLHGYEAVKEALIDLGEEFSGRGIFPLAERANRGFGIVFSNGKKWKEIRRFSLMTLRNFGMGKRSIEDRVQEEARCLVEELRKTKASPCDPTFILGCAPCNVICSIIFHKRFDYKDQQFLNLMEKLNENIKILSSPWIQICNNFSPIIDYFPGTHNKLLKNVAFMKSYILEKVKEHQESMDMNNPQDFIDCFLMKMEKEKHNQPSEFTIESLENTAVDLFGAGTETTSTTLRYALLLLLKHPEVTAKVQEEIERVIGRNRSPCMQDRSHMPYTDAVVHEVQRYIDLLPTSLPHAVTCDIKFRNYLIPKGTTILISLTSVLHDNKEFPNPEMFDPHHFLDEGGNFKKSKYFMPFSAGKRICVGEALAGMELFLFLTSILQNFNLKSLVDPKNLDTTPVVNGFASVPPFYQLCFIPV
PostGolgi yeast: phenotypic screen on post-Golgi transport, primary screen | inhibition, % at 10 µM | post-Golgi transport phenotypic cell assay | 98,000 compounds, 0.9% hits;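 note: yeast cells grown in 1536-well plates; yeast grown about 18 h at 30C before absorbance read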
CYP2C19 inh: blockers of cytochrome P450 2C19 activity – biochemical, luminescence, ADME assay, primary screen | 96,000 compounds, 21% hits | AID 778, 2007 | CYP2C19 Supersomes, luciferin-H EGE luminescence, 30 min | P33261 | inhibition, % at 5 µM;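 active = CYP2C19 inhibition above a set limit at 5 µM in the primary screen, cut at about 50% in these data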
CYP2C19 activ: human CYP2C19 activators, primary screen, biochemical, luminescence; Cytochrome P450 2C19 (Homo sapiens), P33261; recombinant CYP2C19, luciferin-H EGE luminescence; stronger effect = higher value; 0 = fully inhibited enzyme, 1 = untreated enzyme; activation factor at 5 µM; 96,000 tested, under 10 active; AID 1025, 2008;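 active = activation factor of at least 2 at 5 µM in the primary screen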
CYP2C9 activ: human CYP2C9 activators, primary screen, biochemical, luminescence. recombinant CYP2C9, luciferin-H conversion; stronger effect = higher value; factor 1 = untreated enzyme, 0 = blocked. 96,000 compounds, 1.4% hits. AID 1024, 2008. Cytochrome P450 2C9 (Homo sapiens), P11712. activation factor at 5 µM;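 active = activation factor of 2 or more for CYP2C9 at a 5 µM dose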
Large screens that a line does not name were inactive. Only some compounds are listed: those with a hit (about 32% of all), similar ones and a draw of the others. Cut-off read from the data, not from the text of the source, unless noted: active = inhibition above about 30%; inactive = the rest.

CC(NC(=O)C(=O)NN=C1CCCCCCCCCCC1)c1ccccc1 (stereo not given)	none
CCCc1nc(SCC(=O)N2CCc3ccccc32)c2c(=O)n(C)c(=O)n(C)c2n1	CYP2C9 inhib 50 (no result: PostGolgi ctrl, PostGolgi yeast)
O=C(CCC1CCCCC1)Nc1cccnc1	none
Cc1cc(=O)oc2c(C(=O)/C=C/c3ccccc3)c(O)ccc12	none
CCN(CC)C(=O)N1CCN(S(=O)(=O)c2ccc(C)c(C)c2)CC1	CYP2C19 inh 98.0, CYP2C9 activ 2.2
Cc1ccc(S(=O)(=O)N2CCN(C(=O)c3cc4c(C)nn(-c5ccccc5C)c4s3)CC2)cc1	CYP2C9 inhib 63
Cn1c(NCc2c(O)ccc3ccccc23)nc2ccccc21	none
CCOc1c(Br)cc(C2NS(=O)(=O)N=C3CCCCCN32)cc1OC (stereo not given)	CYP2C9 inhib 66, CYP2C19 inh 68
CCCCn1c(SCC(=O)N2CCC(C)CC2)nc2ccsc2c1=O	none
CC1Cc2ccccc2N1C(=O)C1CCN(S(=O)(=O)Cc2ccccc2)CC1 (stereo not given)	none
CCOC(=O)C(C(=O)Nc1ccccc1)C1CCCCC1 (stereo not given)	none
COc1ccccc1N(C)S(=O)(=O)c1ccc(C(=O)OCC(=O)NCc2ccco2)cc1	CYP2C9 inhib 88
CCOC(=O)N1CCC(N2C(=O)c3ccccc3C2Nc2ccccc2)CC1 (stereo not given)	CYP2C9 inhib 80, CYP2C19 inh 65
Cc1ccc2c(c1)N=C(c1ccc(Cl)cc1)CO2	none
COc1cccc(COc2ccccc2C2Nc3ccc(Br)cc3C(=O)N2NC(=O)c2ccncc2)c1 (stereo not given)	CYP2C9 inhib 85, CYP2C19 inh 69
Cn1c2ccccc2c2ncn(Cc3ccco3)c(=O)c21	CYP2C9 inhib 59.5, CYP2C19 inh 69.4
COCCOC(=O)C1=C(C)NC2=C(C(=O)CCC2)C1c1ccc(N(C)C)cc1 (stereo not given)	none (no result: PostGolgi ctrl, PostGolgi yeast)
C1=C(CCNCC2CC2)CCCC1	CYP2C19 inh 53.5
CC(=O)N1CCCc2cc(S(=O)(=O)N3CCN(C4CCCCC4)CC3)ccc21	none
CC1Cc2ccccc2N1C(=O)CSc1nc2cc3c(cc2cc1C#N)OCO3 (stereo not given)	none
O=C(NCc1cccs1)[C@@H]1CSC2c3ccccc3C(=O)N21 (stereo not given in full)	CYP2C9 inhib 71.7, CYP2C19 inh 75.2
COc1ccc(-c2nnn(CC(=O)N(CC(=O)NC3CCCC3)Cc3cccs3)n2)cc1OC	none
CC(=O)Nc1cccc(C(=O)OCc2ccccc2)c1	CYP2C19 inh 98
COc1ccc(O)c(CN2CCN(C/C=C/c3ccccc3)CC2)c1	PostGolgi ctrl 34, PostGolgi yeast 42
O=C(C1CCC(N2C(=O)C3CC=CCC3C2=O)CC1)N1CCCCC1 (stereo not given)	none
CC(=O)OC1c2ccccc2C(=O)N1Cc1ccccc1 (stereo not given)	CYP2C19 inh 51.0
O=c1c2ccccc2n(Cc2ccccc2F)c(=O)n1Cc1ccccc1F	none
Cc1nc2sc(C(c3ccco3)N3CC(C)OC(C)C3)c(O)n2n1 (stereo not given)	none
COc1ccc(C2CCCN2C(=O)Nc2ccc(Cl)cc2)cc1OC (stereo not given)	CYP2C19 inh 72.8
Cc1ccc(NC(=O)c2ccc(-c3nn(C)c(=O)c4ccccc34)cc2)c(C)c1	PostGolgi ctrl 40.5
Cc1cccc(Cn2cc(/C=C/[N+](=O)[O-])c3ccccc32)c1	PostGolgi ctrl 61
CCOc1ccc(NC(=O)CC2C(=O)N(c3ccccc3)C(=S)N2Cc2ccccn2)cc1 (stereo not given)	none
Cc1ccc(C)c(OCCCC(=O)Nc2nccs2)c1	none
O=C(c1ccco1)N1CCN(C(=O)c2sccc2-c2ccccc2)CC1	none (no result: CYP2C9 inhib, CYP2C19 inh, CYP2C19 activ, CYP2C9 activ)
COC(=O)C1=C(C)OC(N)=C(C#N)C1c1ccccc1 (stereo not given)	CYP2C19 inh 83
CCS(=O)(=O)N1CCN(Cc2ccncc2)CC1	none
CC1=C(C(=O)OC(C)C)C(c2ccc(Br)s2)NC(=O)N1 (stereo not given)	CYP2C19 inh 82
Cc1cc(-c2n[nH]c(=S)o2)c(C)n1-c1ccccc1	none
O=C(O)C1C2CCC(O2)C1C(=O)Nc1cnn(Cc2ccccc2)c1 (stereo not given)	CYP2C19 inh 82.7
COc1ccccc1C(=O)Nc1ccccc1SC	none
CC(Sc1ccccc1)C(=O)Nc1ccc(N2CCOCC2)cc1 (stereo not given)	none
